Assay outcomes deposited in PubChem by National Center for Advancing Translational Sciences (NCATS).
TRHR ag – qHTS for Small Molecule Agonists and Allosteric Enhancers of Human TRH Receptor: Primary Screen for Agonists | Thyrotropin-releasing hormone receptor (Homo sapiens), P34981 | TRHR cells, calcium flux fluo-8, FDSS agonist mode | activation, % at 2 µM | 360,000 compounds, 0.18% hits; also: 0% is about no effect
Target sequence (P34981 whole entry, looked up): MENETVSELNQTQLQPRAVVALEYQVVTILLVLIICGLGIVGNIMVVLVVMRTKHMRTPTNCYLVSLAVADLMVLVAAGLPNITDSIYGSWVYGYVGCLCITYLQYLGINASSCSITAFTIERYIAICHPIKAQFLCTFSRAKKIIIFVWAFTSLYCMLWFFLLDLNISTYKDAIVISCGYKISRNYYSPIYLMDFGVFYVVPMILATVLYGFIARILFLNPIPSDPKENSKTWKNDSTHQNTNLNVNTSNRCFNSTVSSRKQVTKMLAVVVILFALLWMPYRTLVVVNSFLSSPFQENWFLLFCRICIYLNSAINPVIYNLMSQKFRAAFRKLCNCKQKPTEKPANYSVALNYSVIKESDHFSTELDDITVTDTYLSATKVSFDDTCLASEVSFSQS
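Steps: seed TRHR cells overnight; add fluo-8 no-wash Ca dye, RT 30 min–1.5 h; record 10 s baseline; pin-transfer compounds; monitor fluorescence 1 cycle/s for the agonist window. Calcium increases flag candidate agonists.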
D1 antag – Antagonist of Human D 1 Dopamine Receptor: qHTS | HEK293 TREx D1 cells, calcium flux, dopamine EC80; active compounds read low | activity change, negative = inhibition, % at 10 µM | 360,000 compounds, 3.2% hits; in the data active = activity change below about -30%; also: % is scaled to controls: 0 for no effect and ±100 for the full control effect
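HEK293 T-REx cells expressing inducible, force-coupled D1 receptor; no-wash Ca dye, 30–90 min RT. Cmpd → 180 s read at 1 Hz → EC80 DA → 180 s read.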
D1 potentiator – Potentiators of Human D1 Dopamine Receptor: qHTS. HEK293 TREx D1 cells, calcium flux, dopamine EC20 potentiation. potentiation, % at 10 µM. 360,000 compounds, 0.036% hits; in the data active = potentiation above about 30%; also: 0% is about no effect
D1 agonist – Allosteric Agonists of the Human D1 Dopamine Receptor: qHTS; D(1A) dopamine receptor (Homo sapiens), P21728; HEK293 T-REx D1 cells, calcium flux, agonist mode; activation, % at 2 µM; 360,000 compounds, 1% hits; also: 0% is about no effect
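Inducible HEK293 T-REx D1 cells, force-coupled to calcium signalling, were plated at 4000 cells/well with tetracycline and held overnight at 30 C. After no-wash calcium dye loading, compound-evoked calcium rise over 180 s flagged agonists.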
TRHR enhancer – qHTS for Small Molecule Agonists and Allosteric Enhancers of Human TRH Receptor: Primary Screen for Enhancers. Thyrotropin-releasing hormone receptor (Homo sapiens), P34981. TRHR cells, fluo-8 calcium fluorescence, EC20 TRH enhancement. enhancement, % at 2 µM. 360,000 compounds, 0.66% hits. AID 493056, 2011; in the data active = enhancement above about 30%; also: 0% is about no effect
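Enhancer read-out: after compound pinning and an initial kinetic agonist-mode read, an EC20 of TRH (10 nM final) was injected and fluo-8 calcium signal (Ex 480/Em 530) followed at 1 s/cycle for 100 cycles in TRHR-expressing cells.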
* = called active by the depositor; x = no result given. Shown are actives, neighbours in structure and some others; about 4.7% of the full set was active somewhere. Rule as the data show it, unless noted: active = activation above about 30%; inactive = the rest.

SMILES	TRHR ag	D1 antag	D1 potentiator	D1 agonist	TRHR enhancer
N#CC1=C(N)S[C@H](C(=O)C23CC4CC(CC(C4)C2)C3)[C@H]1c1ccncc1	0.0	23.2	-4.2	-3.5	-1.9
CCc1ccc2oc(C(=O)NCc3ccncc3)c(C)c2c1	0.9	0.1	-4.0	-0.5	3.5
O=c1nc(/C=C/c2ccc(-c3ccc(F)cc3)o2)cc(C(F)(F)F)[nH]1	26.2	-20.0	0.1	98.3*	14.7
COc1ccc(Nc2ncnc3sccc23)c(OC)c1	-0.5	-5.5	4.8	2.4	-3.0
COc1cc(/C=N/NC(=O)C23CC4CC(CC(C4)C2)C3)cc(Br)c1O	-0.2	22.0	-4.0	1.0	3.3
O=C(Nc1cc(Cl)cc(Cl)c1)C1CCC(=O)N1Cc1ccccc1Cl (stereo not drawn)	-1.5	-20.3	-10.7	26.7	40.3*
CCOC(=O)N1CCN(C(=O)c2noc3c2COc2ccccc2-3)CC1	0.1	-30.8*	-3.9	6.7	2.0
Cn1c(-c2ccc([N+](=O)[O-])cc2)nc2ccccc21	-3.4	-17.8	-12.0	0.8	-0.7
Cc1ccc2nc(SCc3nnc(-c4cccs4)o3)[nH]c2c1	-0.5	-37.1*	-1.1	0.8	-1.7
CC(Oc1ccccc1)C(=O)Nc1ccc(C(N)=O)cc1 (stereo not drawn)	0.1	-27.2	4.3	13.5	24.1
COc1ccc(C2CC(=O)c3c([nH]c(C(=O)OC4CCCCCC4)c3C)C2)cc1OC (stereo not drawn)	0.6	-0.1	-3.8	6.0	-1.0
COc1ccccc1NC(=O)c1ccc(NC(=O)COC(=O)C(C)C)cc1	-0.5	2.6	-4.9	2.3	33.5*
CCN(CC)c1ccc(/C=c2\sc3nnc(-c4ccccc4Cl)n3c2=O)cc1	17.2	-8.2	-4.5	59.0*	2.7
Cc1cc(/C=C2\SC(=S)NC2=O)c(C)[nH]1	10.8	7.9	5.7	32.7*	-1.0
CC1CCN(CCOc2ccc(OCc3ccccc3)cc2)CC1	2.4	-41.1*	-7.2	32.9*	-0.3
O=c1c2[nH]c3cc(Br)sc3c2cnn1Cc1ccccc1F	-2.4	6.4	3.0	2.0	-0.8
Cc1ccc2nc(NS(=O)(=O)c3ccc(Cl)cc3)c(Nc3ccc(C(=O)O)cc3)nc2c1	-0.5	-8.5	-1.1	10.9	1.5
Cc1cccc([S+](=O)([O-])NC2CCN(C#N)CC2)c1	1.2	-81.0*	-0.1	2.0	-1.2
O=C(N/N=C/c1sc(N2CCOCC2)nc1-c1ccccc1)c1ccccc1Cl	0.9	7.0	1.7	0.3	0.1
Cc1cccc(C(=O)NC2CC3CCCC(C2)N3Cc2ccccc2)c1 (stereo not drawn)	0.0	-30.5*	-12.1	0.5	3.4
CCOc1ccc(CNC(=O)C2CCN(C(=O)N3CC(CC)Oc4ccc(C)cc43)CC2)cc1OC (stereo not drawn)	0.0	3.8	6.6	3.4	-10.1
NCCOc1ccc(C2CCCCC2)cc1	2.8	32.1	5.5	32.5*	13.0
O=C(Cc1ccccc1)Nc1cccc(N2CCCC2)c1	-1.3	-35.2*	2.7	1.0	12.9
O=C(c1ccc(F)cc1)N1CCCC(c2nc(-c3ccncc3)no2)C1 (stereo not drawn)	0.4	14.2	-1.6	11.5	-4.2
COc1cccc(CNC(=O)C2CCN(S(=O)(=O)c3c(C)noc3/C=C/c3cccs3)CC2)c1	0.7	11.1	4.8	5.7	-0.9
CCOc1ccc(-n2nc3c(=O)[nH]nc(C)c3c2C)cc1	-0.4	-59.8*	-0.4	0.3	0.6
O=[N+]([O-])c1cccc(-c2nc3ccc([N+](=O)[O-])cc3[nH]2)c1	-0.9	-25.7	-5.5	26.6	14.5
COc1ccc(-c2cn3c(n2)sc2cc(C(=O)N4CCCCC4)ccc23)cc1	-0.2	-1.4	-1.1	1.4	-9.5
O=[N+]([O-])c1c(NCCO)cc(N2CCCCCC2)c2nonc12	-0.7	-43.2*	-1.9	6.1	5.3
